Reference: ChEMBL document CHEMBL3988442, “University of Dundee, Small-Polar-MMV Screening Library” (2021)

Molecular target: AMP-activated protein kinase, AMPK (Homo sapiens) (UniProt P54646+O43741+P54619+Q9UGJ0+Q9Y478+Q13131+Q9UGI9)
Test: AMP-dependent Kinase enzyme assay. An in vitro enzyme assay that detects ADP turnover that is directly proportional to AMPK activity. This uses naive AMPK that is activated during the assay with MK-8722
Assay type: functional
Parameters: scale not given: direction of the effect not stated beside the values
Settings: 30 µM

| SMILES | Percent Effect [%] |
| --- | --- |
| O=C(NCCn1ccnc1)C1COCC(=O)N1Cc1ccccc1 (stereo not given) | 5.07 |
| Cc1nn(C)c(C)c1C1COCCN1C(=O)NC1CC1 (stereo not given) | -1.36 |
| Fc1cccc(OC2CCN(CCn3cc4ccccc4n3)CC2)c1 | 7.33 |
| CN(C)CCN(Cc1ccc(C#N)cc1)C(=O)c1ccn(C)c(=O)c1 | 15.4 |
| CS(=O)(=O)CCCNc1cccc(COC2CCCCC2)c1 | -2.55 |
| COc1ccccc1OC1CCN(C(=O)c2cnc(C)s2)CC1 | 3.19 |
| COc1cc(CCC(=O)N2CCC(c3cc4ncc(C)nc4[nH]3)C2)on1 (stereo not given) | -0.349 |
| Cc1nccc(C2(C)CCCNC2)n1 (stereo not given) | 13.7 |
| Cc1c(NC(=O)N(C)CCO)cccc1OC1CCCC1 | -3.01 |
| CC(=O)NCC(=O)Nc1cc(C)n(-c2ccc(Cl)cc2Cl)n1 | 3.23 |
| CCCc1nnc(N2CCC(N3CCCCCC3)CC2)o1 | -2.81 |
| CN1CCC(Nc2cc(Cl)ccc2OCC(F)(F)F)C1=O (stereo not given) | -5.49 |
| O=C(NCc1ccon1)Nc1cc(F)ccc1N1CCCCC1 | 5.82 |
| CS(=O)(=O)NC1CCN(Cc2coc(-c3ccccc3)n2)CC1 | 0.161 |
| CC(C)[C@H]1CN(Cc2nccn2C)C[C@@H]1NC(=O)CCS(C)(=O)=O | 1.59 |
| CCc1ccc(CCC(=O)N2CCC(=O)Nc3cccnc32)cc1 | 0.539 |
| COc1ccc(Oc2cc(CN)ccn2)cc1 | -36.1 |
| Cc1cc2ccccc2n1CCC(=O)N1CCCC(O)(CN(C)C)CC1 (stereo not given) | 0.58 |
| c1ncc(-c2cn(CCSc3cnn[nH]3)nn2)cn1 | -3.28 |
| CC(C)(CNc1cccc(Cl)c1)NC(=O)C1CCCN(CC(N)=O)C1 (stereo not given) | 40.1 |

| SMILES | Percent Effect [%] |
| --- | --- |
| c1cc(CN2CCC[C@@H](Cn3nnc(-c4cnccn4)n3)C2)ccn1 | 6.31 |
| CC(C)c1noc(CN2CCN(C(=O)OC(C)(C)C)C(C)C2)n1 (stereo not given) | -3.51 |
| Cc1ncsc1CCN(C)C(=O)c1ccc(CN2CCCCC2)cc1 | 5.27 |
| COCCN1C[C@H]2CC[C@@H]1CN(C(=O)CCc1c(C)nn(C)c1C)C2 | -4.69 |
| NC(=O)c1csc(N2C[C@@H](CN3CCCCC3)[C@@H](CO)C2)n1 | -3.06 |
| CC(C)c1cc(C(=O)NCC2CCCN(c3ncccn3)C2)n(C)n1 (stereo not given) | 5.97 |
| COc1ccc(CC(C)Nc2cccc(SC)c2)cc1 (stereo not given) | -5.64 |
| Cc1nc(C2CCCN2CCOCC2CC2)no1 (stereo not given) | -0.854 |
| CC1(C)OC(=O)N(CC(=O)N2CCC(c3ccccc3F)C2)C1=O (stereo not given) | 12.7 |
| Cc1cc(CC(=O)NC2CCCN(c3ccccc3F)C2=O)n[nH]1 (stereo not given) | 10.6 |
| CC(c1ccc(F)cc1F)N1CCN(CCC(=O)NC(N)=O)CC1 (stereo not given) | -3.39 |
| Cc1cc(-c2cnc(N3CCC(O)CC3)nc2C(C)C)on1 | 20.1 |
| Cc1ccc(C2(O)CCN(C(=O)CCn3c(C)cccc3=O)CC2)nc1 | -22.2 |
| N#CC1(NC(=O)c2cc(Cl)ccc2OC(F)F)CCOCC1 | -2.23 |
| COc1ncnc(N)c1CNCc1ccccc1-n1cccn1 | -8.85 |
| Cc1cc(C)nc(NC2CCN(CCOC(C)C)CC2)n1 | 7.53 |
| CN(CCCO)C(=O)c1cc(COc2ccc3c(c2)CCCC3)on1 | -1.01 |
| CNC(=O)C1(C)CN(S(=O)(=O)c2cccc(OC)c2)CCO1 (stereo not given) | 4.63 |
| CC(C)c1noc(C(C)N2CCN(Cc3nc4ccccc4[nH]3)CC2)n1 (stereo not given) | -0.358 |
| CCc1ccsc1C(=O)NC(C#N)CC(C)C (stereo not given) | -7.05 |
